We go through 40 molecules from PubChem BioAssay (EPA / NIEHS).

Activity calls are given as the source filed them. Rule for the calls: active = hit-call score of the fitted dose curve at least 0.9, where 1 is the maximum; inactive = score below 0.9.

One may read the AC50 as the concentration giving half of the maximal activity seen.

A short description of the assay: ATG_NF_kB_CIS: Attagene CIS-FACTORIAL HepG2 Assay for human Nuclear Factor Kappa B (NF-kB) (AID 2282991). Particulars: HepG2 Attagene cis-factorial NF-kB reporter mRNA; actives raise or lower the signal. The method, then: ATG_CIS is a cell-based, multiplexed-readout assay that uses HepG2, a human liver cell line, with measurements taken at 24 hours after chemical dosing in a 24-well plate.ATG_NF_kB_CIS is one of 52 assay component(s) measured or calculated from the ATG_CIS assay. It is designed to make measurements of mRNA induction, a form of inducible reporter, as detected with fluorescence intensity signals by Reverse transcription polymerase chain reaction (RT-PCR) and Capillary electrophoresis technology.Data from the assay component ATG_NF_kB_CIS was analyzed into 1 assay endpoint. This assay endpoint, ATG_NF_kB_CIS, was analyzed with bidirectional fitting relative to DMSO as the negative control and baseline of activity. Using a type of inducible reporter, measures of mRNA for gain or loss-of-signal activity can be used to understand the reporter gene at the transcription factor-level as they relate to the gene NFKB1. Furthermore, this assay endpoint can be referred to as a primary readout, because this assay has produced multiple assay endpoints where this one serves a reporter gene function. To generalize the intended target to other relatable targets, this assay endpoint is annotated to the dna binding intended target family, where the subfamily is NF-kappa B.
Human liver HepG2 cells are transiently transfected with multiple reporter transcription units (MRTUs) in 6-well plates using FuGene 6 reagent (Roche; 3 ml FuGene/1 mg DNA). The MRTU constructs are regulated by a cis-regulating element (promoter). […] A major difference between the CIS and TRANS system is that in CIS activities of endogenous TFs are measured, whereas the TRANS assay evaluates changes in activities of exogenous, chimeric NR-Gal4 proteins. […] At the end of 24 hour incubation, total RNA was isolated using TriZol reagent (Invitrogen). The isolated RNA is then reverse-transcribed using oligo(dT) primer and Mo-MLV reverse transcriptase (Invitrogen) with DNAse I (Ambion) treatment for 30 min. The one-tenth of the produced cDNA was amplified by PCR using Taq DNA polymerase (Invitrogen) and two reporter sequence-specific primers. The PCR products were fluorescently labeled by primer extension with 6-arboxyfluorescein (6-FAM) 5'-labeled reporter sequence-specific primer (2 min at 95 C, 20 s at 68 C and 10 min at 72 C) and these products were digested with 5U of HpaI (New England Biolabs) for 2h at 37 C. The fragments were purified using Qiaquick PCR columns (Qiagen), analyzed on an ABI 3130xL genetic analyzer (Applied Biosystems) with peak positions identified by using a set of X-rhodamine (ROX)-labeled MapMarker1000 molecular weight standards (BioVentures). The raw capillary electrophoresis data was processed using Attagraph software (Attagene).
Regarding `OCC(O)c1ccccc1` (stereo not given), the result was inactive. Regarding `O=C1CCCC=CCCCCCCCCCC1`, the call was inactive. Same read-out and setting: in the case of `NC(=S)NNC(N)=S` it was “inactive”. For the molecule `C[C@@H]1CCN(C(=O)[C@H](CCCN=C(N)N)NS(=O)(=O)c2cccc3c2NC[C@H](C)C3)[C@@H](C(=O)O)C1`, the molecule was called inactive. With `CC(=O)OCCCc1ccccc1`, the molecule was called inactive. In the case of `CC(=O)Nc1ccc(C(=O)CCl)cc1`, the AC50 was 2.5 µM (active).

With `C#CC(C)N(C)C(=O)Nc1ccc(Cl)cc1` (stereo not given), the call was inactive.

In the case of `CC(=O)O[C@@H]1C[C@@H]2CC[C@@]1(C)C2(C)C`, the molecule was classed as inactive. The same measure, in the same setting: the entry for `CC1(C)CCC[C@]2(C)[C@H]3CCO[C@]3(C)CC[C@@H]12` is “inactive”; for `CC(=O)CC(=O)Nc1ccccc1` it is “inactive”. With `CC(C)Nc1nc(N)nc(Cl)n1`, the call was inactive. On the same count and under the same terms, in the case of `COc1ccc(CCN2CCC(Nc3nc4ccccc4n3Cc3ccc(F)cc3)CC2)cc1` it was “inactive”. Still for that read-out and setting: the entry for `C=CC(=C)CCCC(C)(C)OC(C)=O` is “inactive”.

Take `O=C1OC(=O)c2c(Br)c(Br)c(Br)c(Br)c21`: the result was inactive.

Regarding `CCOC(=O)CN`, the outcome was inactive. On to `Clc1ccc(C(c2ccccc2Cl)C(Cl)Cl)cc1` (stereo not given), for which the AC50 was 100 µM (active). On to `CC(=O)NCCO`, for which the molecule was called inactive. For `CCCCCCCCCCCC(=O)OC[C@@H](O)[C@H]1OC[C@H](O)[C@H]1O`, the outcome was inactive. For `COc1ccc(CCC(C)=O)cc1`, the call was inactive.

On to `COc1cc(CCC(C)=O)ccc1O`, for which the outcome was inactive. On to `CCCCSCCCC`, for which the result was inactive. For `OCC#CCO`, the molecule was classed as inactive. For the molecule `CCOC(=O)C1OC1c1ccccc1` (stereo not given), the AC50 is 47 µM (active). Turning to `Cc1cc(CCC(=O)OCCOCCOCCOC(=O)CCc2cc(C)c(O)c(C(C)(C)C)c2)cc(C(C)(C)C)c1O`, the call was inactive.

Turning to `CC(C)=CCCC(C)CC(=O)O` (stereo not given), the call was inactive. On the same count and under the same terms, the entry for `CCc1ccc(O)c(OC)c1` is “inactive”; for `COc1cccc(OC)c1O` it is “inactive”; for `Nc1c(Cl)cc(Cl)cc1[N+](=O)[O-]` it is “inactive”. `CCCCCC(C=O)=Cc1ccccc1`: the molecule was classed as inactive. In the case of `CCCCCCCCC=CCCCCCCCC1=NCCN1CCO`, the AC50 is 26 µM (active). Turning to `Cc1c(C2(c3cc(Br)c(O)c(Br)c3C)OS(=O)(=O)c3ccccc32)cc(Br)c(O)c1Br`, the result was inactive.

Consider `CCCCC(CC)COC(C)=O` (stereo not given), for which the outcome was inactive. On the same count and under the same terms, the entry for `BrCc1cccc(Oc2ccccc2)c1` is “inactive”; for `Nc1c(S(=O)(=O)O)cc(Br)c2c1C(=O)c1ccccc1C2=O` it is “inactive”; for `CC(C)=CCCC(C)CCOC=O` (stereo not given) it is “inactive”. The same measure, in the same setting: the entry for `O=C(O)CCCCCCCCC(=O)O` is “inactive”. Same read-out and setting: the entry for `CCC(C)S` (stereo not given) is “inactive”. In the case of `CCCN(CCC)S(=O)(=O)c1ccc(C(=O)O)cc1`, the result was inactive. As for `Cc1ccc(N)c(S(=O)(=O)O)c1`, the molecule was classed as inactive. In the case of `CC1C2CC(CC2C2CCCC(O)C2)C1(C)C` (stereo not given), the molecule was called inactive.
